# Assay results as given in the supplement of paper PMC10723795.
# ± gives the standard deviation of the averaged measurements.
# Tested on: BJ5TA
# Experiment: nucleolar normality score relative to DMSO (fraction of DMSO control); RPE1 is a non-cancer human cell line; higher = more normal nucleoli (less nucleolar stress)
# Experimental: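 Selected screen hits were validated in hTERT lines (BJ5TA, CHON-002, RPE1) and cancer lines (DLD1, HCT116). Cells were immunostained for nucleolin and UBF and the nucleolar normality score was measured per field of view, with 4 fields per drug. Scores are normalized to each cell line's own DMSO control. Dose and time are not stated for this panel.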
row,Compound,nucleolar normality score
1,CC[C@@]1(O)C(=O)OCc2c1cc1n(c2=O)Cc2cc3ccccc3nc2-1 [Camptothecin],0.473 ± 0.03
